{
  "source": "PubChem BioAssay (EPA / NIEHS)",
  "note": "Active and inactive are the calls of the source. The calls were made as follows: active = hit-call score of the fitted dose curve at least 0.9, where 1 is the maximum; inactive = score below 0.9.",
  "data": [
    {"molecular_target": "Aryl hydrocarbon receptor (Homo sapiens) (UniProt P35869)", "sequence (P35869 whole entry, looked up)": "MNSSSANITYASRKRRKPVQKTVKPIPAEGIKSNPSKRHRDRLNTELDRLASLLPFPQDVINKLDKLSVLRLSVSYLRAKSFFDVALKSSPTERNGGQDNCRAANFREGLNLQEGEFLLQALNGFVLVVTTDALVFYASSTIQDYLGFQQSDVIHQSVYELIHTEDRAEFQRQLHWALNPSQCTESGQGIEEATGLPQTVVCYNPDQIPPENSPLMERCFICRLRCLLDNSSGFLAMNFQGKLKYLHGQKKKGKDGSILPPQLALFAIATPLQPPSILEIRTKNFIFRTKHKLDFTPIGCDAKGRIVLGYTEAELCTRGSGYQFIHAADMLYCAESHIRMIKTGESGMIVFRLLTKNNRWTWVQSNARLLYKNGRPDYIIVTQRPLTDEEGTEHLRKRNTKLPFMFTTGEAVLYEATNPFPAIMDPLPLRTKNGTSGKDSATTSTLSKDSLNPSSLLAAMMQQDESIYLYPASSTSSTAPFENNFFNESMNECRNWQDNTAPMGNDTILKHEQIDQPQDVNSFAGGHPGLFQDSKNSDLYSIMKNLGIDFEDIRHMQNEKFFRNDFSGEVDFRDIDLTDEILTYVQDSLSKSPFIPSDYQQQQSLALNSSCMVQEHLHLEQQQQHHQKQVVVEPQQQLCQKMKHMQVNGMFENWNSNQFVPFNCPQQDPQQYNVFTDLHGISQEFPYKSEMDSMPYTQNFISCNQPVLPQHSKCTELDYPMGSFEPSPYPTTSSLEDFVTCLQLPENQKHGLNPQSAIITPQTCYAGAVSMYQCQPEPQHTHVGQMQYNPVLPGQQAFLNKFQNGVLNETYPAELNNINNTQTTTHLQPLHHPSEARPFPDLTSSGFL", "assay": "ATG_Ahr_CIS: Attagene CIS-FACTORIAL HepG2 Assay for human Aryl Hydrocarbon Receptor (Ahr) (AID 2282930)", "conditions": "HepG2 AhR cis-factorial reporter transcription; actives raise or lower the signal", "protocol": "ATG_CIS is a cell-based, multiplexed-readout assay that uses HepG2, a human liver cell line, with measurements taken at 24 hours after chemical dosing in a 24-well plate.ATG_Ahr_CIS is one of 52 assay component(s) measured or calculated from the ATG_CIS assay. It is designed to make measurements of mRNA induction, a form of inducible reporter, as detected with fluorescence intensity signals by Reverse transcription polymerase chain reaction (RT-PCR) and Capillary electrophoresis technology.Data from the assay component ATG_Ahr_CIS was analyzed into 1 assay endpoint. This assay endpoint, ATG_Ahr_CIS, was analyzed with bidirectional fitting relative to DMSO as the negative control and baseline of activity. Using a type of inducible reporter, measures of mRNA for gain or loss-of-signal activity can be used to understand the reporter gene at the transcription factor-level as they relate to the gene AHR. Furthermore, this assay endpoint can be referred to as a primary readout, because this assay has produced multiple assay endpoints where this one serves a reporter gene function. To generalize the intended target to other relatable targets, this assay endpoint is annotated to the dna binding intended target family, where the subfamily is basic helix-loop-helix protein.\nHuman liver HepG2 cells are transiently transfected with multiple reporter transcription units (MRTUs) in 6-well plates using FuGene 6 reagent (Roche; 3 ml FuGene/1 mg DNA). The MRTU constructs are regulated by a cis-regulating element (promoter). […] A major difference between the CIS and TRANS system is that in CIS activities of endogenous TFs are measured, whereas the TRANS assay evaluates changes in activities of exogenous, chimeric NR-Gal4 proteins. […] At the end of 24 hour incubation, total RNA was isolated using TriZol reagent (Invitrogen). The isolated RNA is then reverse-transcribed using oligo(dT) primer and Mo-MLV reverse transcriptase (Invitrogen) with DNAse I (Ambion) treatment for 30 min. The one-tenth of the produced cDNA was amplified by PCR using Taq DNA polymerase (Invitrogen) and two reporter sequence-specific primers. The PCR products were fluorescently labeled by primer extension with 6-arboxyfluorescein (6-FAM) 5'-labeled reporter sequence-specific primer (2 min at 95 C, 20 s at 68 C and 10 min at 72 C) and these products were digested with 5U of HpaI (New England Biolabs) for 2h at 37 C. […] The raw capillary electrophoresis data was processed using Attagraph software (Attagene).", "values": [
      {"smiles": "COc1ccc2ccccc2c1", "outcome": "inactive"},
      {"smiles": "C[Si](C)(C)O[Si](C)(C)O[Si](C)(C)C", "outcome": "inactive"},
      {"smiles": "CC1=C(CC(=O)O)c2cc(F)ccc2/C1=C\\c1ccc(S(C)=O)cc1", "note": "(stereo not given)", "AC50": "3.48 µM (active)"},
      {"smiles": "CC(O)(P(=O)(O)O)P(=O)(O)O", "outcome": "inactive"},
      {"smiles": "CC(C)(C)NC(=O)[C@@H]1CN(Cc2cccnc2)CCN1C[C@@H](O)C[C@@H](Cc1ccccc1)C(=O)N[C@H]1c2ccccc2C[C@H]1O", "AC50": "57.2 µM (active)"},
      {"smiles": "CC/C=C\\CC1=C(C)CCC1=O", "outcome": "inactive"},
      {"smiles": "CN(C)CCCN1c2ccccc2CCc2ccc(Cl)cc21", "outcome": "inactive"},
      {"smiles": "CC1=NN(c2cc(Cl)c(S(=O)(=O)O)cc2Cl)C(=O)C1N=Nc1ccc(S(=O)(=O)O)cc1", "note": "(stereo not given)", "outcome": "inactive"},
      {"smiles": "CC1(C)S[C@@H]2[C@H](NC(=O)[C@H](N)c3ccccc3)C(=O)N2[C@H]1C(=O)O", "outcome": "inactive"},
      {"smiles": "O=C(O)c1cc(Cl)cc(Cl)c1O", "AC50": "79 µM (active)"},
      {"smiles": "CN(C)c1ccc(C(c2ccccc2)c2ccc(N(C)C)cc2)cc1", "outcome": "inactive"},
      {"smiles": "Oc1ccc(Oc2ccccc2)cc1", "outcome": "inactive"},
      {"smiles": "CN(C)CCC(c1ccc(Cl)cc1)c1ccccn1", "note": "(stereo not given)", "outcome": "inactive"},
      {"smiles": "CCCCCCCCCCC1CO1", "note": "(stereo not given)", "outcome": "inactive"},
      {"smiles": "C1=CCC=C1", "outcome": "inactive"},
      {"smiles": "Cc1cccnc1", "outcome": "inactive"},
      {"smiles": "Cc1cc(C)c(S(=O)(=O)O)cc1N=Nc1cc(S(=O)(=O)O)c2ccccc2c1O", "AC50": "42.4 µM (active)"},
      {"smiles": "CCCCn1cc[n+](C)c1", "outcome": "inactive"},
      {"smiles": "CCCCCCCCCCCCCC", "outcome": "inactive"},
      {"smiles": "OCCN(CCO)c1cccc(Cl)c1", "outcome": "inactive"},
      {"smiles": "C[C@H]1C[C@H]2[C@@H]3CCC4=CC(=O)C=C[C@]4(C)[C@@]3(F)[C@@H](O)C[C@]2(C)[C@@]1(O)C(=O)CO", "AC50": "44.6 µM (active)"},
      {"smiles": "COC(=O)c1ccccc1", "outcome": "inactive"},
      {"smiles": "CC1=C(CC=O)C(C)(C)CCC1", "outcome": "inactive"},
      {"smiles": "COc1ccccc1OCC(O)CO", "note": "(stereo not given)", "outcome": "inactive"},
      {"smiles": "F[B-](F)(F)F", "outcome": "inactive"},
      {"smiles": "CC(C)n1c(/C=C/[C@@H](O)C[C@@H](O)CC(=O)O)c(-c2ccc(F)cc2)c2ccccc21", "AC50": "51.7 µM (active)"},
      {"smiles": "CC(C)(Oc1ccc(Cl)cc1)C(=O)O", "outcome": "inactive"},
      {"smiles": "O=C(C1CCCCC1)N1CC(=O)N2CCc3ccccc3C2C1", "note": "(stereo not given)", "AC50": "27.8 µM (active)"},
      {"smiles": "Nc1ccc(S(=O)(=O)Nc2cnc3ccccc3n2)cc1", "outcome": "inactive"},
      {"smiles": "CCCN[C@H]1CCc2nc(N)sc2C1", "outcome": "inactive"}
    ]}
  ]
}
